Assay outcomes: PubChem BioAssay, SRMLSC
Sampled rows, rich in hits. Any-hit rate of the full collection: about 6.3%.
Fluor 339 460 – intrinsic fluorescence of library compounds, ex339/em460 – biochemical, MLSMR library, data from DPM-DC assay, artefact control, profiling panel | 5.5% of 65,000 active | AID 709 | fluorescence fold increase at 10 µM | compound autofluorescence, ex339/em460 nm, NADH buffer; active compounds read high; 1 = no-compound wells, NADH background;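 active = at 10 µM, mean starting fluorescence two-fold or more over control wells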;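 also: signal is the first read of a kinetic run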
NADH enzymes – inhibition of NAD/NADH coupling enzymes, library profiling; 0.02% of 65,000 active; AID 774; IC50, µM (titrated, usually from 10 µM), for the others: at the top dose inhibition; coupled PK/LDH NADH assays, four targets;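 active = single-dose screening hits from any of four coupled enzyme assays that gave an IC50 when retested across doses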;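 also: the DPM-DC format reads NADH fluorescence rather than 340 nm absorbance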
Spn MK inh – inhibitors of Streptococcus pneumoniae mevalonate kinase; purified MK, PK/LDH-coupled NADH absorbance 340 nm; inhibition, % at 10 µM; 0.48% of 65,000 active; AID 555;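 active = ranked among the strongest by inhibition in the single 10 µM screen, a fixed top-ranked set picked for dose follow-up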
Spn PMK inh – blocks S. pneumoniae phosphomevalonate kinase; purified PMK, PK/LDH-coupled NADH absorbance 340 nm; inhibition, % at 10 µM; 0.49% of 65,000 active; AID 539;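 active = top-ranked compounds by inhibition in the single 10 µM screen, taking a fixed number of the strongest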;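 also: 0% = full reaction with DMSO carrier and 100% = background rate without enzyme reaction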
DPM-DC inhibit – inhibitors of Streptococcus pneumoniae diphosphomevalonate decarboxylase; purified DPM-DC, PK/LDH coupled NADH fluorescence; 0.49% of 65,000 active; calls only at 10 µM;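 active = the 320 compounds with the highest percent inhibition in the single-dose primary screen, excluding strongly autofluorescent ones, cut at about 32% in these data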;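 also: kinetic rate of NADH fluorescence loss reporting ADP formed by the decarboxylase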
A340 absorber – compounds absorbing at 340 nm | compound absorbance at 340 nm, fold over control | fold change at 10 µM | 65,000 tested, under 10 active;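 active = at 10 µM dose, initial 340 nm absorbance at least 2 fold that of control wells; inactive = change under 2 fold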;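 also: initial absorbance extrapolated from kinetic A340 decline of NADH oxidation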
Starred values were filed as active, the others as inactive; i = inactive; x = not tested or not shown; + = active, no number.

SMILES	Fluor 339 460	NADH enzymes	Spn MK inh	Spn PMK inh	DPM-DC inhibit	A340 absorber
CCCSc1nnc(NC(=O)c2sc3nc(-c4cccs4)ccc3c2N)s1	4.5*	3%	0	5	x	1.2
CCOC(=O)c1cccc(NC(=O)CS(=O)(=O)Cc2nc(-c3cccc(OC)c3)oc2C)c1	0.99	2%	2	9	i	0.98
O=C(O)c1cc(=O)c2c(OCC(O)COc3cccc4oc(C(=O)O)cc(=O)c34)cccc2o1	1	2%	7	0	i	0.99
CCOC(=O)c1ccc(NC(=O)N2CCN(Cc3cccc(F)c3)CC2)cc1	1	2%	2	7	i	1
Cc1ccc(-n2nc(C)c3c(-c4cccs4)c(C#N)c(N)nc32)cc1	2.4*	7%	11	0	i	1.1
Cc1cc(C)c2c(=O)n(CC(=O)NCCCN3CCOCC3)sc2n1	1.2	10%	23	10	i	0.99
CCN(CC)S(=O)(=O)c1cc(-c2nnc(-c3ccc(Br)cc3)o2)ccc1Cl	1.1	3%	1	8	i	1
COCC(=O)Nc1nnc(CCc2ccccc2)s1	1.1	6%	0	17	i	1
COc1ccc(Cl)cc1Nc1cc(C)nc2nc(C)nn12	1.1	4%	0	13	i	1.1
COc1ccc2[nH]c(=O)c(CN(CC3CCCO3)C(=O)Nc3ccccc3OC)cc2c1 (stereo not given)	2.5*	14%	10	10	i	1.1
COc1ccc(CCNc2oc(COc3ccccc3F)nc2C#N)cc1OC	1.1	6%	5	13	i	1
O=C(NCc1ccccc1)N[C@@H](Cc1ccccc1)C(=O)O	1	3%	7	3	i	0.96
CCN(CC)C(=O)c1cc(-c2ccccc2OC)on1	1.1	6%	4	13	i	0.99
CCSc1nnc(-c2cccs2)o1	1.1	2%	12	6	i	1.1
COc1cccc2[nH]c3c(=O)n(CCN(C)C)cnc3c12	3.8*	15%	13	16	x	1
Cn1nc(C(=O)NCC2CCCO2)c2ccccc2c1=O (stereo not given)	1.1	7%	8	12	i	1
Cc1ccc(-n2nc3ccc(N)cc3n2)cc1	2.1*	7%	6	7	x	1.1
O=C1COc2ccc(C(=O)COC(=O)Cn3cnc4ccccc43)cc2N1	1.1	6%	3	14	i	1
COc1cc(Cn2c(N)c(C#N)c3nc4ccccc4nc32)cc(OC)c1	3.9*	3%	6	0	x	1
CCN(CC)CCCNC(=O)c1cn(CCOC)c(=O)c2c1c1ccccc1n2C	4.4*	8%	6	10	x	1
CCOc1ccccc1N(C(=O)c1snc(C(N)=O)c1N)C(C(=O)NCCC(C)C)c1ccco1 (stereo not given)	1.8	8%	14	11	i	1.1
Cc1nc2sc(C#N)c(N)c2c2c1CCCC2	2.5*	3%	0	1	x	1
COc1ccc2[nH]c(=O)c(CN(C(C)=O)c3cccc(C)c3)cc2c1	3.2*	5%	0	7	i	1.1
O=C(CCSc1nc(-c2ccco2)cc(C(F)(F)F)n1)N1CCN(c2ccccc2)CC1	1.1	1%	0	3	i	1.1
CCOc1ccc(C2c3c(oc4cc(C)c(C)cc4c3=O)C(=O)N2CCCN(C)C)cc1OC (stereo not given)	1.1	14%	10	28*	i	1.1
O=C(Nc1sc2c(c1C(=O)NC1CCCCC1)CCC2)c1ccco1	3.6*	11%	12	9	x	1.1
c1ccc2c(c1)OCC(c1nnc3sc(-c4ccc5c(c4)OCO5)nn13)O2 (stereo not given)	2.6*	6%	0	10	i	1
Nc1cc(C(=O)O)ccc1Nc1ccccc1	1.8	10%	5	10	+	1
COC(=O)c1nc(-c2ccccc2)oc1N(C)C	3.8*	5%	5	4	x	1.1
COc1cccc(Nc2cc(C)nc3nc(C)nn23)c1	0.98	3%	6	4	i	1.1
